# GALK inhibitor – qHTS Assay for Inhibitors of Human Galactokinase (GALK); Purified GALK, Kinase-Glo residual ATP luminescence; P51570; Potency, µM (highest dose often 57.5 µM), inactives show at the highest dose activity change, negative = inhibition, actives largely listed as inhibitors; 270,000 tested, 0.007% active; further: potency means the concentration at half of the fitted maximal effect
#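 Quantitative HTS: GALK 5 nM, ATP 35 uM, galactose 100 uM, 1 h room temperature, then luciferase-based ATP detection.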
# USP2a inh – qHTS Assay for Inhibitors of Ubiquitin-specific Protease USP2a Using CHOP2 as the Reporter. Ubiquitin carboxyl-terminal hydrolase 2 (Homo sapiens), O75604. USP2 core, Ub-CHOP2 coupled fluorogenic reporter, 485/531. Potency, µM (doses to about 38.3 µM), inactives show top-dose activity change, negative = inhibition, hits mostly inhibitors. 330,000 tested, 0.01% active;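 further: potency means the concentration at half of the fitted maximal effect; plate controls were DMSO wells for no effect and full inhibition by NEM control for full effect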
#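 USP2 core (10nM final) preincubated 30min RT with compound in 20mM Tris-HCl pH 8.0, 2mM CaCl2, 2mM beta-mercaptoethanol, 0.05% CHAPS; 25nM Ub-CHOP2 plus 25nM reporter substrate added, fluorescence (Ex485/Em531) read after 60min.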
# PI4K2A inh – qHTS for small molecular inhibitors of PI4K2A; Phosphatidylinositol 4-kinase type 2-alpha (Homo sapiens), Q9BTU6; purified PI4K2A, ADP-Glo luminescence, 1 h; hits give low values; activity change, negative = inhibition, % at 76.9 µM; 420,000 tested, 0.13% active; AID 1346378, 2018; in the data active means activity change below about -50%; inconclusive means mostly about -30% to -49%;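 further: -100% = wells without enzyme as full effect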
#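 ADP-Glo luminescence measured ADP generated by PI4K2A enzyme (4 ug/mL before mixing) with 1.2 mM PI substrate (pre-mix) and 300 microM ATP (pre-mix). Tris pH7.5 buffer with MgCl2, Triton X-100; 1 h reaction at ambient temperature.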
# Coupling enz – qHTS Assay for Inhibitors of Fructose-1,6-bisphosphate Aldolase from Giardia Lamblia: Coupling assay counterscreen | coupling enzyme system counterscreen, AmpLite Red fluorescence | activity change, negative = inhibition, % at 58.2 µM, hits read low | 290,000 tested, 0.67% active | AID 2472, 2010; in the data active means activity change below about -30%
#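 Fluorescence at 525 nm excitation and 598 nm emission measured inhibition of the coupled detection system without aldolase. Compounds (at 57.5 uM final) were preincubated 10 min at room temperature with coupling enzyme reagent before a 20 min substrate/AmpLite Red step.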
# USP1 inh – Inhibitors of USP1/UAF1: Primary Screen; Ubiquitin carboxyl-terminal hydrolase 1 (Homo sapiens), O94782; 390,000 tested, 0.23% active; recombinant USP1/UAF1, Ub-Rhodamine cleavage fluorescence; Potency, µM (top dose mostly 57.1 µM), for the others: top-dose activity change, negative = inhibition, actives largely listed as inhibitors; further: potency means the concentration at half of the fitted maximal effect; nearly all actives have a fitted effect of over 60% in size
#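 In this screen, compounds sit with the deubiquitinase complex (1nM) for 15 min at room temperature before Ub-Rho is added at 150nM final. Fluorescence rise is then followed for 6 reads every 60 seconds.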
# Eya2 inh – qHTS Assay for Inhibitors of the Phosphatase Activity of Eya2. Protein phosphatase EYA2 (Homo sapiens), O00167. recombinant Eya2, OMFP fluorescence dephosphorylation (OMFP is methylfluorescein phosphate). Potency, µM (titrated, usually from 76.9 µM), for the others: at the top dose activity, negative = inhibition, hits mostly inhibitors. 330,000 tested, 0.006% active. AID 488837, 2010; further: potency means the concentration at half of the fitted maximal effect
# Target sequence (O00167 whole entry, looked up): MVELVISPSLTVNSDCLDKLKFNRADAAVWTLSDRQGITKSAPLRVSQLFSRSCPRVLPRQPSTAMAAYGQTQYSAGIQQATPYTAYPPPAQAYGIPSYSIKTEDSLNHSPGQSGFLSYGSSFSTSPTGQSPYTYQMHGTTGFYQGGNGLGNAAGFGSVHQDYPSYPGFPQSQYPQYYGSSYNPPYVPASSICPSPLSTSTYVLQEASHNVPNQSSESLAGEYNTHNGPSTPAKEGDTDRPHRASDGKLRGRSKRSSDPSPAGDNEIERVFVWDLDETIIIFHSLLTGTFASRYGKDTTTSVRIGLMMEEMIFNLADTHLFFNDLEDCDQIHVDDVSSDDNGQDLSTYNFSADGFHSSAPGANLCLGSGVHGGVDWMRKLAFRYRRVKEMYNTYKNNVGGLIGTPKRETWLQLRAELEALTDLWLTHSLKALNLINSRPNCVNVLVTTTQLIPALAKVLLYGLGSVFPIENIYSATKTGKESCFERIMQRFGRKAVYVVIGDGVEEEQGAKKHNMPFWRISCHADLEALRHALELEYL
#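 Eya2 protein (added as 0.2 uM solution) was preincubated with compound for 10 min at ambient temperature in 50 mM HEPES pH 7.5, 50 mM NaCl, 5 uM MgCl2, 0.05% BSA, 1 mM DTT. OMFP (added at 50 uM) then reacted 10 min; fluorescence read at 485/525 nm.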
# Active calls of the source: *; u = inconclusive; x = not tested or not shown; ! = not confirmed by another sample. Shown are actives, neighbours in structure and some others; about 0.71% of the full set was active somewhere. Unless noted, the call rests on the fitted dose curve; in most records, active means well fitted curve in the direction sought with a large enough effect; inconclusive means small, poorly fitted or top-dose-only effect, or another doubt; inactive means no such curve, though single readings can be large; an effect the other way counts as inactive or inconclusive. Unless noted, on the % scale 0 is the no-effect control and ±100 the full control effect.
SMILES,GALK inhibitor,USP2a inh,PI4K2A inh,Coupling enz,USP1 inh,Eya2 inh
O=C(Nc1ncccn1)c1cc([N+](=O)[O-])cc([N+](=O)[O-])c1,2%,3%,0,0,-13%,1%
CCCCCCCCCCCCCCCCn1cc[n+](Cc2ccccc2)c1C,x,x,x,0,x,x
C=CCn1c(NC(=O)c2ccccc2Cl)c(C#N)c2nc3ccccc3nc21,-1%,3%,u,-52*,16µM*,-18%
COC1(C#CC2C=CC(OC(C)=O)C(COC(C)=O)O2)CCCCC1 (centres undefined),x,x,x,-3,x,x
NC(=O)c1ccc(N=Cc2c(O)ccc3ccccc23)cc1,x,x,14,x,u,x
O=S(=O)(Nc1cccc2ccccc12)c1cccs1,4%,2%,0,x,-25%,-3%
COc1ccc(C(=O)O)c(O)c1OC,x,x,x,-1,x,x
COc1cccc(CNc2ccc(N3CCCCC3)cc2)c1OC,0%,0%,-10,-34*,u,13%
O=Cc1ccc2oc3nc4n(c(=O)c3c(=O)c2c1)CCCS4,0%,1%,-62*,0,u,8%
Nc1ccc(N2CCCCCC2)cc1,2%,-6%,x,-35*,x,-4%
CCc1ccc(NC(=O)CCc2c(C)nn(-c3ccc(N4CCCC4)nn3)c2C)cc1,x,x,-7,x,u,x
C=CCOc1c(Br)cc(CNc2ccc(NC(=O)C(C)C)c(OC)c2)cc1OCC,x,-4%,4,-50*,-23%,-17%
O=C(CCCOc1ccc(Cl)cc1Cl)N/N=C/c1ccccc1,-2%,-5%,5,-48*,-12%,-10%
Cc1oc(C(=O)Nc2ccc(O)cc2)cc1COc1ccccc1,-2%,-7%,-15,-32*,-20%,-31%
CN=Cc1nc(-c2ccccc2)oc1O,0%,0%,-4,7,-4%,-19%
CCOC(=O)Nc1c(O)ccc2oc(C)c(-c3ccccc3)c12,-1%,1%,6,-57*,-7%,-21%
Cc1[nH]c2ccc(C(C)C)cc2c1CC(=O)O,3%,2%,-7,1,-13%,-13%
Cc1[nH]c2ccc3ncccc3c2c1C,2%,0%,0,-39*,-13%,-3%
COCCn1c(N)c(C(=O)OCc2ccccc2)c2nc3ccccc3nc21,9%,-1%,-27,-37*,-22%,-11%
Cc1ccccc1C1C(C#N)=C(N)N(N(C)C)C2=C1C(=O)CC(C)(C)C2 (centres undefined),3%,2%,-2,-1,-23%,1%
COc1ccc(S(=O)(=O)N(CC(=O)NCCSc2ccccc2)c2ccc(Cl)cc2)cc1,x,x,-2,x,-16%,x
O=C(O)c1cccc(NS(=O)(=O)c2ccc(-c3ccc(S(=O)(=O)Nc4cccc(C(=O)O)c4)cc3)cc2)c1,-2%,-1%,-2,16,-4%,12%
CCN(CC)c1ccc2cc(NC(=O)CCC(=O)O)c(=O)oc2c1,-6%,26%,-1,-1,28µM*,22%
COc1ccc(C#CC2C=CC(OC(C)=O)C(COC(C)=O)O2)cc1 (centres undefined),x,x,x,0,x,x
CC(C)c1ccc(C2NC(=O)NC3=C2CCc2ccccc23)cc1 (centres undefined),1%,3%,1,-10,-7%,11%
SMILES,GALK inhibitor,USP2a inh,PI4K2A inh,Coupling enz,USP1 inh,Eya2 inh
CCN1C(=O)[C@H]2[C@H]3[C@H](O)[C@H](O)C/C(=N/OC[C@@H](C)[C@H](OCc4ccccc4)C(C)C)[C@@H]3CC[C@@H]2C1=O,x,x,x,-1,x,x
Cc1ccc(S(=O)(=O)N[C@H]2COC(=O)[C@@H](C)COC(=O)[C@H](C)NC(=O)C/C=C\[C@H]2C)cc1,x,x,x,-1,x,x
C=CCN=c1scc(-c2ccco2)n1/N=C/c1ccc(O)c(O)c1O,-2%,0%,-6,-35*,-20%,2%
Cc1[nH]c2ccc3c(ncn3CCC#N)c2c1C,0%,4%,1,-36*,2%,12%
S=C(Nc1ccc2cn[nH]c2c1)Nc1ccccc1Cl,2%,-5%,-5,-47*,-18%,-3%
N#CC(C#N)=C1C(=O)N(CCN2CCOCC2)c2ccccc21,-2%,0%,7,-36*,-24%,11%
CC[n+]1c(/C=C/C=C2/N(C)c3ccccc3C2(C)C)sc2ccccc21,x,x,u,x,x,12%
CCCN(CCC(=O)Nc1cc(OC)cc(OC)c1)CC1CC1,8%,-1%,-5,-36*,-12%,6%
CCCC1(C)C(C#N)(C#N)C1(C#N)C#N,x,x,-3,x,x,-7%
CC(c1ccccc1)c1nnc(NC(=O)Nc2ccccc2F)s1 (centres undefined),2%,-8%,-50*,-1,-16%,-11%
COc1ccccc1N=Cc1c(C)[nH]n(-c2ccc(C)cc2C)c1=O,1%,-1%,3,-5,-18%,4%
CCCCc1nc2c(c3c1C[C@H](C)OC3)CN(S(=O)(=O)c1ccc(C)cc1)CC2,x,x,x,0,x,x
C#CCOCCOCCOCCNc1nc(N2CCN(C(=O)CCCCCCCCCCNC(=O)[C@@H](CCC(=O)O)n3cc(CCCCCN)nn3)CC2)nc(N2CCN(C(=O)CCCCCCCCCCNC(=O)[C@H](CCCCN)n3cc(C[C@@H](C)CC)nn3)CC2)n1,x,u,-1,x,u,-27%
O=C(c1cccc(Cl)c1)N(Cc1ccco1)Cc1ccccc1Cl,x,x,-3,x,-7%,x
COc1ccc(C(=O)NNC(=O)c2ccccn2)cc1,22%,-1%,-85*,-7,-18%,3%
S=C(Nc1ccc2cn[nH]c2c1)Nc1ccc(Cl)cc1Cl,-1%,1%,-7,-10,-27%,6%
CC1(C)Cc2c(ccc3ccccc23)C2=C(C(=O)N3CCCC3)C(=O)C(=O)N21,-1%,0%,-4,-45*,-18%,3%
C/C(CC(=O)Nc1ccccn1)=N\NC(=O)c1ccc([N+](=O)[O-])cc1Cl,6%,0%,-17,3,-22%,-2%

# Screening results: PubChem, National Center for Advancing Translational Sciences (NCATS)
